For orientation: inhibition means the change of the read-out against control, counted positive when it falls.

For this test, the target named is Solute carrier family 2, facilitated glucose transporter member 1 (Homo sapiens) (UniProt P11166). The experiment in a line: ST_JUDE_LEISH: Cytotoxicity at 2uM final concentration against transgenic Leishmania Mexicana promastigotes LmGLUT1 that are glucose transport deficient and complemented with the human glucose transporter GLUT1. Activity is measured by DNA content using SYBR green in vitro. Format: functional.
Chain of Solute carrier family 2, facilitated glucose transporter member 1 (Homo sapiens) (P11166 whole entry): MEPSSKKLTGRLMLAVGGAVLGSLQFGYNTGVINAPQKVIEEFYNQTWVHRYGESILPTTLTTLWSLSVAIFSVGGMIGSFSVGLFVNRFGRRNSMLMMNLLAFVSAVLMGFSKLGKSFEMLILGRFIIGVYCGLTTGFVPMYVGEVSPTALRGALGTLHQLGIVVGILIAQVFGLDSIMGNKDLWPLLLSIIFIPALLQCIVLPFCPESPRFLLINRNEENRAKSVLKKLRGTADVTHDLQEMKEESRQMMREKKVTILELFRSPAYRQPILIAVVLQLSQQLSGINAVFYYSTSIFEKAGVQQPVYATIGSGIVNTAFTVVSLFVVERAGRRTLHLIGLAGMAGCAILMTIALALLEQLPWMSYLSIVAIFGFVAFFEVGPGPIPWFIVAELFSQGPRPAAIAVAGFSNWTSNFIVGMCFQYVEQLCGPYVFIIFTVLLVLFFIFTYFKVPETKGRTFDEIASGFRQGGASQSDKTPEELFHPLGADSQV
As to `CC(=O)N(Cc1nc(-c2cc(Cl)c(Cl)s2)cs1)c1c(C)cccc1C`, the inhibition turned out to be 4.94%.

In the case of `O=C(Nc1cccc(-c2nn3ccccc3c2-c2ccnc(Nc3cccc(F)c3)n2)c1)C1CCCCC1`, the inhibition was found to be 1.19%. Consider `Cc1cc(C(=O)Nc2ccc(OCc3ccccc3)cc2)on1`, for which the inhibition is -1.56%. As for `N#Cc1ccc(C=CC(=O)NC2CCC(CCN3CCc4ccc(-c5cnccn5)cc4CC3)CC2)cc1` (stereo not given), the figure is 4.1%; as for `CCOCn1c(-c2ccccc2)cc2c3c(N)nc(N)nc3ccc21`, 98.3%.

`CCC(C(=O)Nc1ccccc1)n1nc(-c2ccc(C)c(S(=O)(=O)N3CCCCC3)c2)ccc1=O` (stereo not given): the inhibition amounted to 3.12%. Regarding `CC(C)CNCc1ccc(-c2ccc(CN(CCCN3CCN(C)CC3)C(=O)/C=C/c3ccccc3)cc2)cc1`, the inhibition was found to be 8.73%. Regarding `CC(C)(C)c1ccc(CN2CCC(CNC(=O)c3cc(-c4ccccc4C(F)(F)F)cs3)C2)cc1` (stereo not given), the inhibition was 1.63%. For the compound `O=c1ccccn1CCCC1CCCCN1` (stereo not given), the inhibition was 12.2%. Take `COc1ccc(Nc2nccc(-c3ccc(NC(=O)c4cc5cc(F)ccc5[nH]4)cc3)n2)cc1`: the inhibition is -0.57%. For the compound `CC(C)NCc1ccc(-c2ccc(-c3nc4cc(C(F)(F)F)ccc4[nH]3)s2)cc1`, the inhibition turned out to be 19.5%.

For the compound `c1ccc(-n2ncc(CNCc3ccc(-c4ccc(-c5nc6ccccc6[nH]5)s4)cc3)n2)cc1`, the inhibition worked out at 2.35%. Turning to `CN(CCN(C)CC(O)c1ccc(Cl)c(Cl)c1)CC(O)c1ccc(Cl)c(Cl)c1` (stereo not given), the inhibition came to 11.5%. For the compound `Cc1ccc(-c2nnc(Nc3ccc(C(=O)N4CCCCC4)cc3)c3ccccc23)cc1S(=O)(=O)NCC1CCCO1` (stereo not given), the inhibition amounted to 4.15%. As for `O=C(C1COc2ccccc2O1)N(CCCn1ccnc1)Cc1csc(-c2ccc(CNCc3ccccc3)cc2)n1` (stereo not given), the inhibition is 3.99%.

The values above are taken from ChEMBL document CHEMBL3433997, “St. Jude Leishmania screening dataset” (2016).
